# Measured values as given in paper PMC4336329 (PLoS ONE, 2015).
# About 14,000 (4.5%) of roughly 310,000 compounds showed an effect of 50% or more. The effect is printed as a negative number. Only a selection was taken, and strong results are over-represented in it overall.
# Biological target: human ether-à-go-go-related gene (hERG) potassium channel (human, UniProt Q12809)
# Experiment: primary screen, population patch clamp on CHO cells stably expressing hERG; higher = less effect of the substance
# 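Note: peak tail current of the secondary pulse compared with the same well before compound.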
# human ether-à-go-go-related gene (hERG) potassium channel, sequence (Q12809 whole entry, looked up): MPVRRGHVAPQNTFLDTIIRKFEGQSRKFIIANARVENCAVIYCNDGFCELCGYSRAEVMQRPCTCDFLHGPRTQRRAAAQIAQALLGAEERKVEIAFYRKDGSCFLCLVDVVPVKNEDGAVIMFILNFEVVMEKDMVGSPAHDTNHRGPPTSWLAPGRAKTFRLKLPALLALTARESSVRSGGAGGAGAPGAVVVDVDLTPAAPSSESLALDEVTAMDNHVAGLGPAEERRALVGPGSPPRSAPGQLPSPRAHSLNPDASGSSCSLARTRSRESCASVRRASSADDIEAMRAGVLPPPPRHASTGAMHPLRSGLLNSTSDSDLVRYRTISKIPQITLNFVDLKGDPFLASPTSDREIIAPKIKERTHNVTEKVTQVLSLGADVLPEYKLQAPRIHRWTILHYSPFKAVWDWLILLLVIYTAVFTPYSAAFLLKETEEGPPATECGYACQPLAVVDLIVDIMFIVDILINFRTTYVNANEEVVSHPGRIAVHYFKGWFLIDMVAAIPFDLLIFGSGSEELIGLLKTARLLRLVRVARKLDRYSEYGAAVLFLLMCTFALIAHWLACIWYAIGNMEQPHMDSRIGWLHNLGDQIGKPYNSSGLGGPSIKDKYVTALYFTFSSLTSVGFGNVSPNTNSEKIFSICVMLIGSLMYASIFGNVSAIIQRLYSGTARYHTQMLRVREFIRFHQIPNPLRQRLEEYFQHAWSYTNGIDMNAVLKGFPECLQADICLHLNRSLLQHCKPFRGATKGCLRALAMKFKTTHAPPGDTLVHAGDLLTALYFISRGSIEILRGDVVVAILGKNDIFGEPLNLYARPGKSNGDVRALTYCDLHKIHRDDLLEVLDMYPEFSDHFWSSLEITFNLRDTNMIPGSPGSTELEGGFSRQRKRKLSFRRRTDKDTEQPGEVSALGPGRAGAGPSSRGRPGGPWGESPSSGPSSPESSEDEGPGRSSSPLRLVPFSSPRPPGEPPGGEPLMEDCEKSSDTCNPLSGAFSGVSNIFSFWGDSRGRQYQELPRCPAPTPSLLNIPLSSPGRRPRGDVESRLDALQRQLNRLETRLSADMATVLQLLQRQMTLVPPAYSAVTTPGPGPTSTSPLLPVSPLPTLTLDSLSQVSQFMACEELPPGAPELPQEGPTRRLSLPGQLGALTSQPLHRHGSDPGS
row,Structure (SMILES),"hERG current change (%, negative = inhibition) at 10uM"
1,Cc1ccc(OCC(=O)N2CCN(S(=O)(=O)c3ccc(Cl)cc3)CC2)c([N+](=O)[O-])n1,-48.8%
2,COc1ccc(NS(=O)(=O)c2cccc(C(=O)NCC(c3ccco3)N3CCCC3)c2)cc1 (stereo not drawn),-36.8%
3,Cc1ccc(NC(=O)CSc2nc(=O)cc(N)n2-c2ccccc2)cc1,20.3%
4,COc1ccc(C)cc1NC(=O)COC(=O)C1CCN(C(=O)c2ccc(Cl)cc2)CC1,-79.1%
5,COc1ccc(OC)c(-c2nc(C(=O)NCC3CCCO3)cc3c2[nH]c2ccccc23)c1 (stereo not drawn),-59.1%
6,CSc1nc(NCC(C)C)c2c3c(sc2n1)CN(C)CC3,-44.2%
7,COc1ccc2cc(C(=O)C3CCCN(C(=O)c4sc(C)nc4C)C3)ccc2c1 (stereo not drawn),-22.8%
8,Cc1cc(C)n2c(Br)c(CSc3nc4ccccc4s3)nc2n1,-76.7%
9,CCOc1ccc(-n2ccnc(SCC(=O)Nc3ccc(OC)cc3OC)c2=O)cc1,9.58%
10,CC1CCCN(S(=O)(=O)c2csc(C(N)=O)c2)C1 (stereo not drawn),15.2%
11,CCOC(=O)c1cc([N+](=O)[O-])sc1N,2.1%
12,CN(CC(=O)Nc1cccc(F)c1)C(=O)c1cn2ccccc2n1,-5%
13,CC(=O)N1CCCC(C(=O)c2ccc(Oc3ccccc3)cc2)C1 (stereo not drawn),-5.43%
14,CC(NC(=O)Nc1nnc(C(F)(F)F)s1)(C(F)(F)F)C(F)(F)F,-7.61%
15,CCN(c1cccc(C)c1)S(=O)(=O)c1ccc2c(c1)NC(=O)CCS2,8.09%
16,CCOc1cc(C(=O)N2CCCN(C)CC2)cc(OCC)c1OCC,14.8%
17,Cc1cc(C)cc(NC(=O)c2cc(C)nn2C)c1,0.0741%
18,COc1ccc(/C=C/C(=O)N2CCN(C)CC2)cc1OC,6.7%
19,COc1cc(C)c(CN2CCN(CC(=O)Nc3ccccc3C(=O)NC3CC3)CC2)cc1OC,-80.1%
20,CC(C)N1CCC(N2CCN(C/C=C/c3ccc(F)cc3)CC2CCO)CC1 (stereo not drawn),-6.87%
21,COc1cccc(CN(C)C(=O)Nc2cccc(C(F)(F)F)c2)c1OC,-4.73%

row,Structure (SMILES),"hERG current change (%, negative = inhibition) at 10uM"
1,COc1cc(CC(=O)Oc2ccc3c(c2)OCO3)cc(OC)c1OC,-2.51%
2,[N-]=[N+]=CC(=O)CNC(=O)[C@@H](Cc1ccccc1)N1C(=O)c2ccccc2C1=O,6.66%
3,O=C(NCC(c1cccnc1)N1CCN(c2ccc(F)cc2)CC1)c1ccc2c(c1)OCO2 (stereo not drawn),-65.3%
4,CN1CCc2nc(SCCOc3ccccc3)c(C#N)cc2C1,-66.3%
5,CCN(CC)S(=O)(=O)c1ccc(N2CCCC2)c(NC(=O)c2ccc(OC)cc2OC)c1,-43%
6,COc1ccc(OC)c(C(=O)c2coc3ccc(O)c(CN(C)C)c23)c1.Cl,-12.7%
7,COc1ccccc1-c1nnc(NC(=O)C(C)Sc2nncn2C)s1 (stereo not drawn),-1.37%
8,CC(C)(C)c1nc(N)nc(=O)[nH]1,-1.18%
9,CCC(C)(C)n1nnnc1C(C(C)C)N1CCN(C(=O)c2ccco2)CC1 (stereo not drawn),-29.7%
10,O=C(Nc1cccc(C(F)(F)F)c1)Oc1ccc(Cl)c2cccnc12,9.96%
11,CC(=O)N/C(=C\c1ccccc1)C(=O)OCC(=O)N(CC(C)C)c1c(N)n(Cc2ccccc2)c(=O)[nH]c1=O,6.75%
12,COc1cccc(C(=O)NC2CCCN(C3Cc4ccccc4C3)C2)c1OC (stereo not drawn),-41.7%
13,CCN(CC)S(=O)(=O)c1cccc(C(=O)Nc2ccc(C#N)cc2)c1,-77.3%
14,CCOC(=O)C1CCCN(S(=O)(=O)c2ccc(-n3cnnn3)c(C)c2)C1 (stereo not drawn),-11.3%
15,COCC(=O)Nc1sc2c(c1C(=O)OC)CCCC2,-11.7%
16,CN(C)S(=O)(=O)c1ccc(Cl)c(NC(=O)CN2C(=O)NC3(CCc4ccccc43)C2=O)c1 (stereo not drawn),-18%
17,Cc1cc(C)c(C)c(S(=O)(=O)N2CCN(c3ncnc4sc(C)c(C)c34)CC2)c1C,8.21%
18,O=C(CCc1ccccc1)N1CCN(c2ccc(Cl)cc2)CC1,-35.1%
19,CNCCOc1ccc(Cl)c(Cl)c1.O=C(O)C(=O)O,12.8%
20,CCNc1nc(SC(C)C(=O)Nc2ccccc2)nc(N(C)C)n1 (stereo not drawn),11.8%
21,CC(C)NC(=O)CSc1nnc(COc2ccccc2Cl)o1,9.76%
